According to the supplement of paper PMC11732987, “Enantioselective OTUD7B fragment discovery through chemoproteomics screening and high-throughput optimisation” (Communications Chemistry, 2025):

Experiments:
Assay in all cases: log2 ratio of Biotin-Ahx-Ub-VS probe labelling (fragment/DMSO); higher = less target engagement (more negative = stronger competition), active = hit call of the paper (q ≤ 0.05, log2 ratio ≤ -1)
Conditions in all cases: compound concentration: 200 uM; treatment time: 3 h
ALG13 = biological target: T1, ALG13 (UniProt Q9NP73)
T1 sequence (whole entry): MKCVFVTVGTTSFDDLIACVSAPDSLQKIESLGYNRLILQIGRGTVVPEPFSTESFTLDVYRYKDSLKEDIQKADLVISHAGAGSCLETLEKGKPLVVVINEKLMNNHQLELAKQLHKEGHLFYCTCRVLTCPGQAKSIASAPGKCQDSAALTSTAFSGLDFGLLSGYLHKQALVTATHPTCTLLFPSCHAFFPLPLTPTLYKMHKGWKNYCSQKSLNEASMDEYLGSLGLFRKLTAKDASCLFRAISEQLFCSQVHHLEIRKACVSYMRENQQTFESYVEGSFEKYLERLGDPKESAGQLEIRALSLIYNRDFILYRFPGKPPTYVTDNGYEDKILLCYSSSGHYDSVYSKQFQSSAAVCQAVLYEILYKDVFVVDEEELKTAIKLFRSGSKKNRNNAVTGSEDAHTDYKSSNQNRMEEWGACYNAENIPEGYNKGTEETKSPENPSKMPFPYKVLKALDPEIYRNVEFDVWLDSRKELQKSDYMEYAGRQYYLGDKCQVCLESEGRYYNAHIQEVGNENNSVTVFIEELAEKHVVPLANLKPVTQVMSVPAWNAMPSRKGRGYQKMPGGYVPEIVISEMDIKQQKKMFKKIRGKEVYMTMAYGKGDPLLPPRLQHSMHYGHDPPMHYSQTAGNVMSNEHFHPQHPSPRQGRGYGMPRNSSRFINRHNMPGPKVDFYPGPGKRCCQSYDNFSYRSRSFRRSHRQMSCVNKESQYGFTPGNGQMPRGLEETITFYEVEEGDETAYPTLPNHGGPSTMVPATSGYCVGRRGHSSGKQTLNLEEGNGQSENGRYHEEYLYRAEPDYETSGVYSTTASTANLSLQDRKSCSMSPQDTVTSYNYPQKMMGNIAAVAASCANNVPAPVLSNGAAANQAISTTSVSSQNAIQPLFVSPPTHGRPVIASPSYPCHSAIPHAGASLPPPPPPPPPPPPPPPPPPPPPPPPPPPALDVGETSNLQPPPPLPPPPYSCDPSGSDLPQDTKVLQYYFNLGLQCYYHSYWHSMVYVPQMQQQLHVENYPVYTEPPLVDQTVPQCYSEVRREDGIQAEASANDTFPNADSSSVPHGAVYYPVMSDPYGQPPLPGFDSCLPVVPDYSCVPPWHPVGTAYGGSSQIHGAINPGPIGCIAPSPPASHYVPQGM
Summary of the method: (§1)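 HEK293T lysate, 495 µg per sample in Tris/CHAPS/IGEPAL buffer with protease inhibitors, was treated in triplicate with fragment at 200 µM or vehicle for 3 h and then with Biotin-Ahx-Ub-VS at 0.5 µM final for 1 h. Labelled DUBs were NeutrAvidin-enriched, digested with LysC and trypsin, and run by diaPASEF LC-MS/MS. Spectronaut label-free quantities were global-median-normalised, and values are average log2 fragment/vehicle ratios by unpaired t-test on proteins with ≥2 unique peptides.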

ATXN3 = ATXN3 (UniProt P54252)
Summary of the method: as §1

BAP1 = biological target: T2, BAP1 (UniProt Q92560)
T2 sequence (whole entry): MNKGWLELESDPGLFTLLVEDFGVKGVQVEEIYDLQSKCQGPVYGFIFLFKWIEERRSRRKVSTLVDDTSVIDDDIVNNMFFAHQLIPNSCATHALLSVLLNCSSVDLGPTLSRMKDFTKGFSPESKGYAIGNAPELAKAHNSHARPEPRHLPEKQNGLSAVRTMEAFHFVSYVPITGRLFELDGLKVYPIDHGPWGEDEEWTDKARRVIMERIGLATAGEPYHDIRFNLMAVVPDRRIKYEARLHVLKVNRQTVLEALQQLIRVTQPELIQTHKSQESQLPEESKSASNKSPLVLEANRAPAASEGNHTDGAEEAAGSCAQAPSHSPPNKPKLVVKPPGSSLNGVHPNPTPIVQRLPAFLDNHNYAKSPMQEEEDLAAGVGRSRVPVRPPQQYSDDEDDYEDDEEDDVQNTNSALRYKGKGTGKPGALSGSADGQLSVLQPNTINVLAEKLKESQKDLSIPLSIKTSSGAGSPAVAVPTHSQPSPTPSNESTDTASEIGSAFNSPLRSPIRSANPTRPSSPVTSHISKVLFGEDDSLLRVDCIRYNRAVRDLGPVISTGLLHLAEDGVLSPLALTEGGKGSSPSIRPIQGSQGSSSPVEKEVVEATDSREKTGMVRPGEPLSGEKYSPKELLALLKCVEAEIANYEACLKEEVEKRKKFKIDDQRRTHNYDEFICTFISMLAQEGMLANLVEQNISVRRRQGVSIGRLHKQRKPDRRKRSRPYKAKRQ
Summary of the method: as §1

EIF3F = EIF3F (UniProt O00303)
Summary of the method: as §1

EIF3H = EIF3H (UniProt O15372)
Summary of the method: as §1

FAM105A = biological target: T3, FAM105A (UniProt Q9NUU6)
T3 sequence (whole entry): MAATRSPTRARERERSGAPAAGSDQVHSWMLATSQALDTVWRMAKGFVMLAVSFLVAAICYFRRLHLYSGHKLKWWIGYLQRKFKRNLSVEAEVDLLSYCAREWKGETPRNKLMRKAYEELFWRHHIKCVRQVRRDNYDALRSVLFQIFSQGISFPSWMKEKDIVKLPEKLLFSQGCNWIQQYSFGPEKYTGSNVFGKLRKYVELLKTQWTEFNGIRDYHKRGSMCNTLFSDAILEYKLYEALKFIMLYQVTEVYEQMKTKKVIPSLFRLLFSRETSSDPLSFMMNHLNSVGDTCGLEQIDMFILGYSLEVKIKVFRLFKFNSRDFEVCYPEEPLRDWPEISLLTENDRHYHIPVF
Summary of the method: as §1

OTUB1 = OTUB1 (UniProt Q96FW1)
Summary of the method: as §1

OTUD4 = biological target: T4, OTUD4 (UniProt Q01804)
T4 sequence (whole entry): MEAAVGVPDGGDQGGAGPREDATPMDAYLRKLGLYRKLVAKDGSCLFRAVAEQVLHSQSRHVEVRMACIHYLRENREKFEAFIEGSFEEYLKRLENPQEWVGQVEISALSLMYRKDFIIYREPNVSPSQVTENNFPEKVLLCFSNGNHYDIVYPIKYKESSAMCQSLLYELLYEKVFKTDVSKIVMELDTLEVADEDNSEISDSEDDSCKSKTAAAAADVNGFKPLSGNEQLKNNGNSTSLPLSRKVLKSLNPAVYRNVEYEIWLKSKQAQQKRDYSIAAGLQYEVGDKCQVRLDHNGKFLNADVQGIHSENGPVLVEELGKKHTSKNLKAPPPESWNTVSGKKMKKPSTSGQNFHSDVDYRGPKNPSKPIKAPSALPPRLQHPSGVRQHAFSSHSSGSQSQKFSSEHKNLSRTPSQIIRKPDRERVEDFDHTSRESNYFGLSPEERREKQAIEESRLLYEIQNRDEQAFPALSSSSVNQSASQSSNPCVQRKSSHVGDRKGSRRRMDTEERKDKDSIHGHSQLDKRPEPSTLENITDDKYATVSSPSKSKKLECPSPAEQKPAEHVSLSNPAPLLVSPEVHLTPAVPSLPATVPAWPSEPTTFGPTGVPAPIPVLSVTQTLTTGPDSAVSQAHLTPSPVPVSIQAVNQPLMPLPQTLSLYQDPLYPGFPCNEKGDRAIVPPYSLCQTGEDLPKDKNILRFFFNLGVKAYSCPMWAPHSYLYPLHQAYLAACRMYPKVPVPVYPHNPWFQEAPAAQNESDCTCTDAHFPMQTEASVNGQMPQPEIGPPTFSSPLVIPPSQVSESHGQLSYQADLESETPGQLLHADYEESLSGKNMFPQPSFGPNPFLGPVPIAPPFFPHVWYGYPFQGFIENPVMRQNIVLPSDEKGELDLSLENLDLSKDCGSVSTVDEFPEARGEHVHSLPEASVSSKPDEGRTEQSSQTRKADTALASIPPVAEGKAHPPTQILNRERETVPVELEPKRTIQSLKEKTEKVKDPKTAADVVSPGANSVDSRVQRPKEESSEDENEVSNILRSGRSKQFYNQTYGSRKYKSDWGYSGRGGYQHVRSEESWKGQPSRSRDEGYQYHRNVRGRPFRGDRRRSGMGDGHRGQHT
Summary of the method: as §1

OTUD5 = biological target: T5, OTUD5 (UniProt Q96G74)
T5 sequence (whole entry): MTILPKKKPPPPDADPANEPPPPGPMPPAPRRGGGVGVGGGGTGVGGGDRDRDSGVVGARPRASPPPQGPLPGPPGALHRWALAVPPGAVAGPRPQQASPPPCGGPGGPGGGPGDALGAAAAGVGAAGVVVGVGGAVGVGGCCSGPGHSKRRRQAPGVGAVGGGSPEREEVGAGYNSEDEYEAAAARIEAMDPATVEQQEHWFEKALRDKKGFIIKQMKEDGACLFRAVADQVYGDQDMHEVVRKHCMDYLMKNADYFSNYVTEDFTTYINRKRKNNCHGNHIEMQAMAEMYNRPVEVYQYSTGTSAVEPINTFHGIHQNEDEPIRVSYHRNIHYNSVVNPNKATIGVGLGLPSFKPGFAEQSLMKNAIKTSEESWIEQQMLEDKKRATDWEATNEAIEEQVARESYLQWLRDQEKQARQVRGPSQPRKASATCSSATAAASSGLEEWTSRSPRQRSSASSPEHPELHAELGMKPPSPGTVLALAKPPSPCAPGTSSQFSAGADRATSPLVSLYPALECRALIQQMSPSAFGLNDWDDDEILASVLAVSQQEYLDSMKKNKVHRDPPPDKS
Summary of the method: as §1

Measured: log2 ratio of Biotin-Ahx-Ub-VS probe labelling

EIF3H, sequence (O15372 whole entry): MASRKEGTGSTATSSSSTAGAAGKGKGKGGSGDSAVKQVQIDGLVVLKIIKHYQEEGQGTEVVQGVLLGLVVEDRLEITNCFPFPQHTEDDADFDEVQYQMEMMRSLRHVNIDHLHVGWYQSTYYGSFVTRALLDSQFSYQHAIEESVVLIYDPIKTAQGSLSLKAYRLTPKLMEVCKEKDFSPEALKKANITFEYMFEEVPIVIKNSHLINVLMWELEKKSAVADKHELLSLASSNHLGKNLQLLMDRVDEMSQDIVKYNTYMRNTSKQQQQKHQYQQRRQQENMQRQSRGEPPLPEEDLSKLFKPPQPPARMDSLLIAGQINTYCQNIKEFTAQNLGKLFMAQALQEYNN
ATXN3, sequence (P54252 whole entry): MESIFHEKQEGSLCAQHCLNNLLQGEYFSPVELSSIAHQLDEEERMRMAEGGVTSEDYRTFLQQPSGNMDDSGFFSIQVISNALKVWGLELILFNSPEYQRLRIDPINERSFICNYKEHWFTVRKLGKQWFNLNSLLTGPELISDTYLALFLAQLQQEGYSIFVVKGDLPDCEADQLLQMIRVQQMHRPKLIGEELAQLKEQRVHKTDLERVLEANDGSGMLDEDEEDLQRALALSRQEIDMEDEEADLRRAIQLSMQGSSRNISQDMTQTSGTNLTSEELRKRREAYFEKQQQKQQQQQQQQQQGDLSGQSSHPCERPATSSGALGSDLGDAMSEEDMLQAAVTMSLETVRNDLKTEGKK
OTUB1, sequence (Q96FW1 whole entry): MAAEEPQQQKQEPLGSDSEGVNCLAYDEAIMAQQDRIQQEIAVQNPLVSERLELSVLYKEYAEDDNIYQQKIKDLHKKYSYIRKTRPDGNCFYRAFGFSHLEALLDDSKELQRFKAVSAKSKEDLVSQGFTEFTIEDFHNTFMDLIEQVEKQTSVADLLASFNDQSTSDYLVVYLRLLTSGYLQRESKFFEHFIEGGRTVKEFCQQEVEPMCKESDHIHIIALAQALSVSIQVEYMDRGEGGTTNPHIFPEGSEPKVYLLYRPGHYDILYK
EIF3F, sequence (O00303 whole entry): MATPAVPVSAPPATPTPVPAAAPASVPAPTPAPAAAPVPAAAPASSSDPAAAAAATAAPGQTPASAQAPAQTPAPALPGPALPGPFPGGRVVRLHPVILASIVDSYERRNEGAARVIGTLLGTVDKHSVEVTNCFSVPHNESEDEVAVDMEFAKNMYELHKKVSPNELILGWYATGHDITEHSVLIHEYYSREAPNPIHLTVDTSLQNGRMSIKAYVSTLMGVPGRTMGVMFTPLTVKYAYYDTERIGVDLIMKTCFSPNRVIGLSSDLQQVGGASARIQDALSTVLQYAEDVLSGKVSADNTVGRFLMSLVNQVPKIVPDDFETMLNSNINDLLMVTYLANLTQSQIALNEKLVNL

COc1cc(Cl)c(C)cc1NC(=O)CCl
active: BAP1 -2.01
inactive: ALG13 -0.216 | ATXN3 -0.37 | EIF3F 0.0292 | EIF3H -0.06 | FAM105A 0.159 | OTUB1 -0.0736 | OTUD4 -0.51 | OTUD5 -0.644
